Shown are actives, neighbours in structure and some others; about 12% of the full set was active somewhere.
CHOP inhibitor – inhibitors of CHOP induction in ER stress response; CHO-K1 CHOP-promoter luciferase, tunicamycin-induced, 15-18 h; inhibition, % at 10 µM; actives 3.8% (n = 220,000); AID 2732;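 active = compounds that reduced the stress-induced luciferase reporter signal by more than about 70% of percent inhibition, limit read from the data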;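 also: 0% = tunicamycin plus vehicle and 100% = wells without tunicamycin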
WT yeast gro inh – growth inhibition of WT yeast, mitochondrial fusion screen; mitochondrial fusion phenotypic screen, WT strain; inhibition, % at 10 µM; actives 2.1% (n = 190,000); in the data active = inhibition above about 58%; tested in S. cerevisiae
L major viab – Leishmania major promastigote growth inhibition; Leishmania major promastigotes, resazurin fluorescence viability; inhibition, % at 10 µM; actives 9% (n = 200,000); in the data active = inhibition above about 50%;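 also: promastigotes grown with compound for 44 hours at 28 °C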
Arbovirus inh – arbovirus infection inhibition. inhibition, % at 10 µM. actives 0.37% (n = 200,000). arbovirus infection cell-based antiviral screen; in the data active = inhibition above about 30%
The depositor's hits bear a star; . = no result given.

SMILES | CHOP inhibitor | WT yeast gro inh | L major viab | Arbovirus inh
Cc1noc(C)c1S(=O)(=O)N1CCC(Cc2ccccc2)CC1 | 24 | 28 | 10 | 7
CCOc1ccc(-n2c(=S)sc3c(=O)[nH]c(SCC(=O)C(C)(C)C)nc32)cc1 | 1 | -9 | 1 | 33*
CCOC(=O)c1ccc(N/C=C/C(=O)c2ccc(OC)c(OC)c2)cc1 | 62 | 14 | 0 | 5
COc1ccccc1OCc1ccc(C(=O)NC(C)(C)C)o1 | 33 | 4 | 3 | 3
Cc1ccc(NC(=S)N(CCCN2CCCC2)Cc2cccn2Cc2ccc(Cl)cc2)cc1Cl | -27 | 77* | 100* | -33
CCCCCCOc1ccc(/C(C)=N/NC2=NCCN2)cc1[N+](=O)[O-] | 1 | 65 | 100* | -22
O=C1/C(=C\c2cccnc2)CCc2ccccc21 | -18 | -5 | 100* | 16
CCOc1cccc(-c2nnc3sc(C4CCCCC4)nn23)c1 | 56 | 71* | 19 | -44
O=C(CC1(O)C(=O)Nc2ccc(Br)cc21)c1ccc2c(c1)OCO2 (stereo not drawn) | 1 | 27 | -4 | 5
Cc1nc2ccccc2nc1OCC(=O)Nc1ccccc1 | 14 | -25 | -7 | 7
CN1CCN(c2ccc([N+](=O)[O-])cc2S(=O)(=O)N2CCOCC2)CC1 | -9 | 15 | -5 | 7
COc1ccc(NC(=S)N(CCc2nc3cc(C)c(C)cc3[nH]2)Cc2cccnc2)cc1 | 10 | 15 | 90* | -7
COc1ccc(-c2csc(Nc3ccccc3)[n+]2Cc2ccccc2)cc1 | 30 | 21 | 15 | 9
CC1CN(CC(O)COC(c2ccccc2)c2ccccc2)CC(C)O1 (stereo not drawn) | 6 | 3 | 86* | -4
CN1CCN(c2cc(N3CCc4ccccc4C3)c(F)cc2[N+](=O)[O-])CC1 | 42 | 87* | 76* | -44
Cc1cccc2sc(N(CCN(C)C)C(=O)/C=C/c3cccs3)nc12 | 40 | 13 | 19 | -2
Nc1nc2nccc(-c3cccnc3)n2n1 | 21 | -6 | -5 | -3
c1ccc(Oc2cccc(CN3CCCCC3)c2)cc1 | 15 | 12 | 100* | 1
COc1cc2c(cc1OC)CN(Cc1cc(=O)oc3cc(C)c(C)cc13)CC2 | 14 | 3 | 5 | 5
O=C(Nc1ccc(NC(=O)C2CCCCC2)nc1)c1cccs1 | 4 | -1 | 99* | -17
CCN(CC)c1c(-c2ccccc2)c2cc(C)ccc2[nH]c1=O | 95* | -6 | 0 | 5
O=S(=O)(Nc1cccc(-c2cn3cccnc3n2)c1)c1ccccc1 | 18 | 1 | 88* | -1
Cc1ccc(O)c(CNc2ccc(S(=O)(=O)Nc3nccs3)cc2)c1 | -4 | . | . | .
COc1ccc(CCNC(=O)C(=O)Nc2ccc3c(c2)OCO3)cc1OC | -4 | -14 | -2 | -4
CN(C)CCCNc1ccc(-c2nn(C)c(=O)c3ccccc23)cc1[N+](=O)[O-] | -8 | -1 | 100* | -12
SMILES | CHOP inhibitor | WT yeast gro inh | L major viab | Arbovirus inh
COC(=O)Cn1cc(C#N)c2ccccc21 | -11 | -7 | -7 | 3
O=C(O)c1cnc(-c2ccccc2)nc1Sc1ccccc1Cl | 39 | -21 | -2 | 43*
CC[C@H](CO)Nc1nc(Nc2cccc(Cl)c2)c2ncn(C(C)C)c2n1 | 83* | . | . | .
CCC(C)(C)NC(=O)c1ccc2c(c1)OCCO2 | -9 | -1 | -10 | -3
CCC(=O)NC(c1ccc(OC)cc1)c1c(O)ccc2ccccc12 (stereo not drawn) | -9 | -4 | 99* | -14
CCN1C(=O)/C(=C\C(=O)c2cccs2)c2cc(Br)ccc21 | 15 | 87 | 100* | -25
CC(=O)c1sc(N/N=C2\CC3CC2C(C)C3(C)C)nc1C (stereo not drawn) | -22 | 29 | 91* | -3
CN(C)c1cc[n+](CC(=O)N2CCCc3ccccc32)cc1 | -5 | 1 | 0 | 3
Fc1ccccc1NC(=S)NN(Cc1ccccc1)c1ccccc1 | 17 | 25 | 16 | -14
C=C(C)C1CC=C(CN2CC(C)OC(C)C2)CC1 (stereo not drawn) | 39 | 10 | 88* | 1
Cc1ccc(-n2[nH]c(C)c(/C=N/Nc3ccc([N+](=O)[O-])cc3[N+](=O)[O-])c2=O)cc1C | 26 | 70* | -16 | -24
Oc1ccc(/C=N/NC2=NCCCCC2)cc1 | 33 | 16 | 2 | -5
COc1cc(/C=C(\C#N)c2nc3ccccc3s2)cc([N+](=O)[O-])c1O | -1 | 67* | 0 | 36*
COCc1ccc(C(=O)N2CCCC(C(=O)c3cc(F)ccc3F)C2)s1 (stereo not drawn) | 21 | -4 | -6 | 5
O=C(NCc1ccccc1)C1(c2cccc(F)c2)CCCC1 | 14 | 13 | 21 | 4
CC(C)(O)C#Cc1ccc(CN2CCN(C3CCCCC3)C(CCO)C2)s1 (stereo not drawn) | 14 | 0 | -4 | 6
COCCn1c(SCC(=O)NCC2CCCO2)nc2c(c1=O)SC(C)C2 (stereo not drawn) | 9 | 11 | -5 | 1
CCOc1ccc(OCC(O)CNC2CCN(Cc3ccccc3)CC2)cc1 (stereo not drawn) | -30 | -9 | 27 | -21
CCN1C=CC2=C(C#N)C(N)C(C#N)(C#N)C(c3ccccc3C(F)(F)F)C2C1 (stereo not drawn) | 21 | -5 | 26 | -8
C/C(N)=C(/C#N)C(=O)COC(=O)C(c1ccccc1)c1ccccc1 | -3 | -2 | 73* | 3
Cn1c(=O)nc2n(Cc3ccccc3)c3cccc(Cl)c3cc-2c1=O | -1 | 53 | 4 | 6
CCOC(=O)c1cc2c(ccn2C)n1CC(=O)N1CCC(Cc2ccccc2)CC1 | 71* | 19 | 95* | 0
CC(C)NC(=O)c1c2c(nc3ccccc13)CCCC2 | -7 | 16 | -3 | -2
O=C(NCc1n[nH]c(=S)n1-c1ccc(Br)cc1)c1cccs1 | 13 | -8 | -9 | -1
Cc1ccc(C(=S)N2CCN(Cc3ccccc3)CC2)cc1 | 11 | 22 | 8 | -3
SMILES | CHOP inhibitor | WT yeast gro inh | L major viab | Arbovirus inh
Clc1cc(Br)ccc1OCCOCCOc1cccc2cccnc12 | 71* | 15 | -5 | 5
COc1cccc(C2C3=C(N=c4s/c(=C\c5cccc(O)c5)c(=O)n42)c2ccccc2CC3)c1OC (stereo not drawn) | 25 | 32 | 44 | -27
O=C(Cc1csc(Nc2nc(=S)[nH]c3ccccc23)n1)NCc1ccccc1Cl | -12 | 3 | -3 | -14
N#CC1=C(Nc2ccccc2)SC=C(c2ccccc2)N=C1N1CCOCC1 | -8 | 4 | 0 | 3
O=[N+]([O-])c1cccnc1N1CCN(c2ccc(F)cc2)CC1 | 5 | 17 | -4 | 12
Nc1c(Cl)ncnc1N/N=C/c1ccccn1 | 68 | 57 | 100* | -30
O=c1c2ccccc2n(Cc2ccc(F)cc2)c(=O)n1C1CCCC1 | 14 | 77* | 12 | -6
